S-ASM inh – blocks human secretory acid sphingomyelinase. AID 504937. P17405. placental ASM, HMU-PC fluorogenic substrate, 60 min. 0.006% of 340,000 active. Potency, µM (highest dose often 57.5 µM), for the others: at the top dose activity change, negative = inhibition, hits mostly inhibitors; also: potency is read from the fitted curve at half-maximal effect
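Human placenta-derived ASM preincubated with compound 10 min at room temperature, then reacted with 9 uM (final) fluorogenic HMU-PC substrate for 60 min at 37 C. Stop solution raises pH to 10; fluorescence read at Ex 386/Em 447 nm.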
MCF10A rereplic – inducers of DNA re-replication in MCF 10A breast cells | MCF 10A DNA re-replication, Hoechst nuclear intensity, 48 h | AID 624296 | Potency, µM (titrated, usually from 46.1 µM), without a hit: at the top dose activity, positive = re-replication, actives largely listed as activators | 2.9% of 350,000 active; also: potency is read from the fitted curve at half-maximal effect; % of control where 0% means no effect; nearly all actives have a fitted effect of over 50% in size
KB-3-1 cytotox – KB-3-1 parental cell cytotoxicity; Potency, µM (series often up to 46.1 µM), hits mostly cytotoxic; AID 1347075; KB-3-1 viability, CellTiter-Glo ATP luminescence, 72 h; 1.4% of 400,000 active; also: potency is read from the fitted curve at half-maximal effect; % is scaled to controls: 0 for no effect and ±100 for the full control effect; nearly all actives have a fitted effect of over 60% in size
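KB-3-1 parental drug-naive adenocarcinoma cells in DMEM/10% FBS, incubated 72 h at 37 C with pin-transferred compounds across a concentration series. Viability by CellTiter-Glo luminescence; concentration-response curves fitted after normalization.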
SW480 rereplic – induces DNA re-replication in SW480 colon adenocarcinoma cells | AID 624297 | SW480 DNA re-replication, Hoechst DNA content imaging, 48 h | Potency, µM (highest dose often 46.1 µM), for the others: at the highest dose re-replication activation, usual class: activators | 1.8% of 340,000 active; also: potency is read from the fitted curve at half-maximal effect; % of control where 0% means no effect; nearly all actives have a fitted effect of over 55% in size
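DNA re-replication was detected as more nuclei of elevated Hoechst intensity after 48 hr exposure to compound (23 nL pinned per well of 250 cells).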
Giardia killer – kills Giardia lamblia; Giardia lamblia trophozoite viability; activity change, % at 7.66 µM, hits read low; 0.15% of 340,000 active; in the data active = activity change below about -80%; inconclusive = between about -30% and that limit;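 also: parasites exposed to compound for two days anaerobically before the ATP read; % is scaled to controls: 0 for no effect and ±100 for the full control effect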
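Giardia lamblia trophozoites (100 cells/well) were incubated with compounds for 48 h at 37 deg C under anaerobic conditions. Viability was read as ATP content by one-step luminescence after 15-30 min at room temperature.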
KB-V1 MDR tox – kills drug-selected multidrug resistant KB-V1 cells. 3.4% of 400,000 active. Potency, µM (doses to about 46.1 µM), most hits filed as cytotoxic. AID 1347076. KB-V1 MDR cells viability, CellTiter-Glo, 72 h; also: potency is read from the fitted curve at half-maximal effect; % is scaled to controls: 0 for no effect and ±100 for the full control effect; nearly all actives have a fitted effect of over 60% in size
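Cytotoxicity toward P-gp-expressing KB-V1 cells was determined as loss of CellTiter-Glo luminescence after 72 h at 37 degrees C. Compounds were tested in quantitative HTS format across a concentration range, with curves fitted to normalized data.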
The depositor's hits bear a star; i = inactive; ? = inconclusive; · = no result given; [ ] = remark or other dose. Rows were chosen to be rich in hits. Some 6.9% of all compounds tested hit in one or more screens of this group. Unless noted, calls follow the shape of the dose curve; as a rule, active = well fitted curve in the direction sought with a large enough effect; inconclusive = small, poorly fitted or top-dose-only effect, or another doubt; inactive = no such curve, though single readings can be large; an effect the other way counts as inactive or inconclusive.

SMILES	S-ASM inh	MCF10A rereplic	KB-3-1 cytotox	SW480 rereplic	Giardia killer	KB-V1 MDR tox
Cc1ccc(CNn2cnnc2SCc2ccc(F)cc2)cc1	-2%	4%	?	6%	-16	15µM*
CCC(C)Nc1nc(-c2ccccn2)nc2ccccc12 (configuration not stated)	2%	0%	15µM*	6%	16	?
O=Cc1cc2c3c(c1)CCCN3CCC2	·	·	i	·	·	i
COc1ccc(CNC(=O)c2sc(=O)n(Cc3ccc(C)cc3)c2C)cc1	·	·	i	·	·	21µM*
O=C(CSc1nnc(NC2CCCCC2)s1)Nc1ccc(N2CCOCC2)cc1	-3%	16%	i	-3%	5	5.8µM*
CCOc1ccc(C(=O)OCC(=O)N(Cc2ccccc2)Cc2ccccc2)cc1OC	-2%	-1%	i	-3%	14	23µM*
COc1ccc2nc(C)cc(Sc3nc4ccccc4s3)c2c1	-5%	16µM*	?	?	-1	18µM*
COc1ccc(NC(=O)C2(C)CCN2C(=O)c2ccc(C(C)(C)C)cc2)cc1OC (configuration not stated)	·	·	15µM*	·	·	16µM*
COC(=O)CNc1nc(C2CC2)nc2c1nnn2Cc1ccccc1Cl	-1%	27%	i	-12%	-7	i
COc1cccc(C2CC(=O)Nc3cc4c(cc32)OCO4)c1OC(C)C (configuration not stated)	·	·	i	·	·	i
CCc1ccc(NC(=S)N(Cc2ccc(Cl)cc2)Cc2ccc(C(=O)O)cc2)cc1	3%	16%	i	-3%	12	i
O=C(c1cc(COc2ccc(F)cc2F)on1)N1CCN(C2CCCC2)C(=O)C1	2%	12%	i	-7%	18	5.2µM*
CCOc1ccc(C(=O)N/N=C(\c2ccccc2)c2ccccn2)cc1	-3%	28%	?	8.2µM*	-16	i
Cc1ccccc1C(=O)Nc1nnc(CC(=O)N/N=C/c2cn(Cc3ccccc3)c3ccccc23)s1	-2%	6.5µM*	?	21µM*	11	i
COc1cc(/C=C/C(=O)Nc2cc(C(F)(F)F)ccc2Cl)cc(OC)c1OC	-7%	4%[9.22 µM]	?	?	-3	?
Cn1cc(C(=O)N/N=C/C(Br)=C\c2ccccc2)ccc1=O	3%	?	i	18µM*	-4	i
O=C(CCl)N(CCc1ccccc1)CCc1ccccc1	-2%	23µM*	?	4.1µM*	-21	?
COc1ccc(OCCN2CCN(S(=O)(=O)c3ccccc3C(F)(F)F)CC2)cc1	-2%	0%	?	-5%	11	2.3µM*
CCOC(=O)c1ccccc1NC(=O)Cn1c(=O)n(-c2cccc(C)c2)c(=O)c2c1c1cc(C)ccc1n2C	·	·	i	·	·	i
Cc1ccc(-c2[nH]nc(N)c2N=Nc2cccc(Cl)c2C)cc1	-24%	21µM*	?	?	-14	?
Cc1ccc(/C=C2\SC(=S)N(CCCC(=O)Nc3cccnc3)C2=O)cc1	-3%	?	?	?	-16	23µM*
O=C(CSC(=S)N1CCCCC1)Nc1ncc2c(n1)CCCC2=O	0%	-3%	i	-76%	0	i
O=C(CSc1nc2ccsc2c(=O)n1-c1ccc(Br)cc1)NCc1ccc(Cl)cc1	·	·	i	·	·	i
C[C@@]12C(=O)Nc3ccc(F)cc3C(=O)N1[C@H]1c3ccccc3OC[C@@H]1[C@@H]2c1ccccc1	-15%	16%	i	27%	-16	i
Cc1cccc(Cn2c(=O)n(CCCCC(=O)NCc3ccc4c(c3)OCO4)c(=O)c3ccccc32)c1	·	·	i	·	·	i

Compound activity (PubChem BioAssay)
